Source: PubChem (several laboratories)
BH1578 lux ind = quorum light induction in luxS cqsA deficient V. cholerae. V. cholerae BH1578 lux reporter, luminescence, 6 h. activation, % at 18.7 µM. 0.16% of 350,000 active; in the data active means activation mostly above about 9.7%, no sharp cut-off
Rv3671c protease = inhibitors of M. tuberculosis serine protease Rv3671c; P9WHR9; inhibition, % at 5.96 µM; 0.048% of 320,000 active; in the data active means inhibition above about 38%;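 further: extracellular domain of Rv3671c used as enzyme; 0% = enzyme with DMSO and 100% = no enzyme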
Target sequence (P9WHR9 whole entry, looked up, the tested form may be a part): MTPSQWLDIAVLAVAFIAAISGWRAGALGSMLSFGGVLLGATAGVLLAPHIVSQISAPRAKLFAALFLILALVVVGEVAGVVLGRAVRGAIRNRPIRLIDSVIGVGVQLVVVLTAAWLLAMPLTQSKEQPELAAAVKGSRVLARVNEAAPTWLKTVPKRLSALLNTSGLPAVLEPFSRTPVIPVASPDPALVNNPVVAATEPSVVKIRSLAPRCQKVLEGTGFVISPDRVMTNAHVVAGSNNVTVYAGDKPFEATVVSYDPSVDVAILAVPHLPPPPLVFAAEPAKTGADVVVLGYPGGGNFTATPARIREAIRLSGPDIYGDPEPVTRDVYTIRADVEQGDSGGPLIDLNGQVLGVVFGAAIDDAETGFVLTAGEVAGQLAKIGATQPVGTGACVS
GDH-TPI inh = counter-screen for M. tuberculosis FBA inhibitors: GDH-TPI coupled enzymes; GDH-TPI coupled enzyme counterscreen, NADH absorbance; inhibition, % at 4.8 µM; 1.2% of 360,000 active; AID 588335; in the data active means inhibition above about 30%;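 further: 0% = DMSO wells and 100% = wells lacking the enzyme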
RecA intein inh = blocks M. tuberculosis RecA intein splicing. P9WHJ3. inhibition, % (no concentration beside the values). 0.75% of 290,000 active. cell-free RecA intein splicing, fluorescence; in the data active means inhibition above about 30%;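 further: 0% = vehicle wells and 100% = reference inhibitor control wells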
FBA Mtb inh = inhibits M. tuberculosis FBA enzyme. inhibition, % at 1 µM. purified M. tuberculosis FBA, fluorescence read-out. P9WQA3. 2.3% of 360,000 active; in the data active means inhibition above about 27%;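 further: 0% = vehicle and 100% = reference inhibitor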
UGM FP inh = Mtb UDP-galactopyranose mutase inhibition; inhibition, % at 10 µM; AID 504406; P9WIQ1; 0.06% of 320,000 active; purified UGM, fluorescence polarization probe displacement; in the data active means inhibition above about 10%, passing the limit was not always enough
* = called active by the depositor; i = inactive; . = not tested or not shown; + = active, no number. Only some compounds are listed: those with a hit (about 4.1% of all), similar ones and a draw of the others.

SMILES	BH1578 lux ind	Rv3671c protease	GDH-TPI inh	RecA intein inh	FBA Mtb inh	UGM FP inh
CCC1(C)NC(=O)N(CC(=O)NCC(=O)Nc2c(C)cc(C)cc2C)C1=O (configuration not stated)	i	-6	8	.	6	4
Cn1c(C(C#N)C(=O)Cc2cccc3ccccc23)nc2ccccc21 (configuration not stated)	-1	3	7	-1	0	0
CCC(C(=O)NC1CCCC1)N(C(=O)Cn1nnc(-c2ccc(C)o2)n1)c1ccc(F)cc1 (configuration not stated)	i	.	0	0	2	.
O=C(CNc1ccc2ccccc2c1)N/N=C/c1ccc(C(=O)O)cc1	0	7	11	6	-1	2
O=C(O)c1ccccc1C=NNc1ccccn1	-1	.	19	.	0	.
N#Cc1ccc(S(=O)(=O)N2CCCCC2c2cc(C(=O)NCc3cccnc3)no2)cc1 (configuration not stated)	i	.	-4	.	-3	.
CC1(C(=O)Nc2cccc3cccnc23)CCN1Cc1csc2ccccc12 (configuration not stated)	i	.	7	.	1	.
Cc1ccc(-c2onc3ccc(C(=O)/C=C/N(C)C)cc23)cc1	-1	-18	24	0	1	1
Cc1c(OC(C)C(=O)NCCCN2CCCC2=O)ccc2c3c(c(=O)oc12)CCCC3 (configuration not stated)	-4	-3	3	-2	43*	0
CCC(NC(=O)COc1cc2c(c3oc(=O)c(C)c(C)c13)CCC(C)(C)O2)C(=O)O (configuration not stated)	1	3	7	-1	+	3
Cc1ccc(-c2nnc(-c3cccc4ccccc34)o2)cc1	-3	.	16	.	3	.
CCc1ccccc1Nc1ccc(C(=O)O)cc1N	0	-3	-7	5	14	2
Clc1ccc(C=Cc2ccccn2)cc1	-3	.	18	.	-1	.
COc1ccc(OC)c2c(C)cc(N3CCCN(C)CC3)nc12	-1	3	-1	0	31*	-2
CCn1cc(/C=C(\NC(=O)c2ccc(OC)cc2)C(=O)NCCCn2ccnc2)c2ccccc21	-5	.	37*	.	-5	.
O=C(O)c1ccccc1NC(=O)c1cc2ccccc2oc1=O	-2	.	50*	0	1	2
CCC1(C)Cc2ccccc2-c2nc(NCCCO)[nH]c(=O)c21 (configuration not stated)	0	-8	9	2	140*	2
Cc1ccc(C)c(CN2CCC(CNC(=O)CCc3nnc4ccc(N5CCC(C)CC5)nn34)CC2)c1	i	3	7	-8	4	2
COc1cccc(-n2c([S-])c(C(=O)Nc3ccc(S(=O)(=O)N4CCOCC4)cc3)[n+]3cc(C(N)=O)ccc23)c1	0	-4	31*	0	-3	4
O=C(N/N=C/C=C\c1ccco1)c1cccnc1	1	-4	33*	3	-3	-1
Cc1ccc2nc3c(cc(S(=O)(=O)c4ccccc4)c(=N)n3Cc3ccco3)c(=O)n2c1	i	-9	5	-90	121*	2
CC(=O)Nc1ccc2c(c1)nc(CCN1CCN(c3ccccn3)CC1)n2C	2	.	5	-3	-2	3
Cn1nc(C(=O)N2CCN(S(=O)(=O)c3ccccc3)CC2)c2ccccc2c1=O	6	-3	-1	-2	107*	5
CN(C)Cc1c(C(=O)N/N=C/C=C/c2ccccc2)nnn1-c1nonc1N	0	-9	34*	.	-2	2
O=C1C(=O)N(CC2CCCO2)C(c2ccco2)/C1=C(/O)c1ccc(F)cc1 (configuration not stated)	3	1	-3	0	-4	1
SMILES	BH1578 lux ind	Rv3671c protease	GDH-TPI inh	RecA intein inh	FBA Mtb inh	UGM FP inh
Cc1cc(C)cc(-n2c3ccc(NC(=S)NC4CCCCC4)cc3c(=O)n2C)c1	i	.	3	.	12	.
Cc1ccc2nc(-c3ccc(NS(=O)(=O)c4ccc(F)cc4)cc3)sc2c1	i	-248	37*	10	+	-1
N#Cc1nc(/C=C/c2ccccc2)oc1NCCCN1CCOCC1	-1	-2	26	-46	+	-2
Cc1ccc(N2C(=O)c3ccccc3C2C(=O)c2cc(C)ccc2O)cc1 (configuration not stated)	i	-4	4	-3	-7	0
COc1ccccc1N1CCN(c2cc(N3CCCC3)nc(C)n2)CC1	-2	1	3	0	2	0
CCC(=O)Nc1ccc(C(=O)N/N=C/c2ccc([N+](=O)[O-])cc2)cc1	0	-3	51*	8	-2	.
COc1ccc(CNC(=O)C2=CC(c3ccc(C)cc3)=NS(=O)(=O)N2C)cc1	0	0	18	6	-2	1
